Data: PubChem BioAssay (EPA / NIEHS)
Inconclusive results are not listed. More than one record can exist for a structure, and the calls need not agree. Activity calls are given as the source filed them. How the source made its calls, unless noted: active means hit-call score of the fitted dose curve at least 0.9, where 1 is the maximum; inconclusive means response in the unintended direction; inactive means score below 0.9.

Columns and labels:
[1] = biological target: human Thyroid hormone Receptor beta (TRb), THRB (gene 7068) (UniProt P10828); assay: ATG_hTRb_XSP2: Attagene TRANS-FACTORIAL Multi-Species (XSP2) HepG2 Assay for human Thyroid hormone Receptor beta (TRb) (AID 2283840);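 further: actives raise reporter mRNA so potency reflects agonist-like gain of signal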
Sequence of human Thyroid hormone Receptor beta (TRb), THRB (gene 7068) (P10828 whole entry, looked up, the tested form may be a part): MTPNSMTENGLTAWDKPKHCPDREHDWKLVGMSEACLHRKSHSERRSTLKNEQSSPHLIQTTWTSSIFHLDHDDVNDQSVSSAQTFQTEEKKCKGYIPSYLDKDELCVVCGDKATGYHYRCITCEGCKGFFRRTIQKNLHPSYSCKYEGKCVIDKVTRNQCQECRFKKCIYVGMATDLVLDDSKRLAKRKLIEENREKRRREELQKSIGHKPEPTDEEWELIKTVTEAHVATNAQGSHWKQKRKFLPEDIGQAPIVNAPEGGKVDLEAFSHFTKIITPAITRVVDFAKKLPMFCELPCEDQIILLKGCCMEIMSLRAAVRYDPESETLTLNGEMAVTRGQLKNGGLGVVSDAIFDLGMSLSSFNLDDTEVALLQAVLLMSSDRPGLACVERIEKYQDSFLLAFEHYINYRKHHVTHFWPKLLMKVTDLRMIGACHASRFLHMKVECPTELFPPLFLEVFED
Procedure, shortened: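 Activity of exogenous human TRb–Gal4 fusion measured by reporter mRNA from RT-PCR and capillary electrophoresis, 24 h after dosing transfected HepG2. 6-alpha-fluorotestosterone (3 nM) and norgestrel (1.5 nM) present. Gain-of-signal fit relative to DMSO.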

[2] = test system: Sodium/Iodide Symporter (NIS), SLC5A5 (gene 6528); assay: CPHEA_Stoker_NIS_Inhibition_RAIU: CPHEA's Radioactive Iodide Uptake (RAIU) Assay for Sodium/Iodide Symporter (NIS) Inhibition, Stoker and Laws Labs (AID 2283841)
Procedure, shortened: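 Iodide uptake through human NIS is measured in an engineered HEK293T line. Cells take up 125I (329pM final) for 2 hours at room temperature alongside chemicals at 0.001–100uM. Retained radioactivity is counted, and the signal is expressed against DMSO controls.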

[3] = CPHEA_Stoker_NIS_Cytotoxicity: Cytotoxicity Assessment for CPHEA's Radioactive Iodide Uptake (RAIU) Assay for Sodium/Iodide Symporter (NIS) Inhibition, Stoker and Laws Labs (AID 2283897);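 on AC50: active means loss of ATP signal versus DMSO meaning cytotoxicity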
Procedure, shortened: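 ATP luminescence (Cell Titer Glo) measured viability, with loss of signal normalized to DMSO controls. Cells: hNIS-HEK293T-EPA, seeded 40 hours prior. Dosing: 0.001–100uM, 2 hours, room temperature, uptake buffer pH 7.4.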

[4] = CEETOX_H295R_OHPREG_noMTC: CeeTox H295R High-throughput Steroidogenesis Assay for OH-Pregnenolone (OHPREG), maximum tolerated concentration (MTC) filtered results only (AID 2283912; active means hit-call score of the fitted dose curve at least 0.9, where 1 is the maximum; inactive means score below 0.9); details: actives raise or lower the signal
Experimental: (§1) CEETOX_H295R is a cell-based, multiplexed-readout assay that uses H295R, a human adrenal gland cell line, with measurements taken at 48 hours after chemical dosing in a 96-well plate.CEETOX_H295R_OHPREG_noMTC is one of 12 assay component(s) measured or calculated from the CEETOX_H295R assay (11 hormones and 1 viability assay). It is designed to make measurements of hormone induction, a form of inducible reporter, as detected with absorbance signals by HPLC-MS-MS technology. The concentrations for these components have not been pre-filtered for the maximum tolerated concentration (MTC) based on the MTT assay (_noMTC).Data from the assay component CEETOX_H295R_OHPREG_noMTC was analyzed into 1 assay endpoint. This assay endpoint, CEETOX_H295R_OHPREG_noMTC, was analyzed with bidirectional fitting relative to DMSO as the negative control and baseline of activity. Using a type of inducible reporter, gain or loss-of-signal activity using HPLC-MS-MS was used to understand synthesis of 17alpha-hydroxypregnenolone in H295R cell line at 48hr of chemical exposure, without filtering concentrations for maximum tolerated concentration (MTC). To generalize the intended target to other relatable targets, this assay endpoint is annotated to the steroid hormone intended target family, where the subfamily is progestagens.
(§2) Cell culture and media preparation procedures were conducted in accordance with OECD Test No. 456 guidelines, with minor modifications. H295R cells (ATCC CRL-2128) were expanded for 5 passages and frozen in batches in liquid nitrogen. Prior to the steroidogenesis assay, H295R cells were thawed and passed at least 4 times. The maximum passage was 10. Cells were maintained in a 1:1 mixture of DMEM/F12 supplemented with 5ml/L ITS+ Premix (BD Bioscience) and 12.5 ml/L Nu-Serum (BD Bioscience). After seeding cells into 96-well plates at 50-60% confluency, cells were allowed to adhere overnight. Prior to chemical testing, culture medium was replaced with 175 uL medium containing 10 uM forskolin to stimulate steroidogenesis for 48 hours. Following prestimulation, forskolin medium was replaced with medium containing test chemical solubilized in DMSO (ensuring a final concentration of 0.1% DMSO). Test chemicals were incubated for 48 hours, then the medium was removed and split into 2 vials containing approximately 75uL each, and stored at -80 C prior to hormone analysis. For steroid quantification, media samples were shipped to OpAns, LLC (Durham, NC) on dry ice, and samples were thawed to room temperature prior to liquid-liquid extraction. Steroid hormones were extracted from media samples using methyl tertbutyl ether (MTBE). An extra derivatization with dansyl chloride was included for estrogen (estrone and estradiol) detection only. Steroid hormones were separated by HPLC, eluted using a reverse phase C18 gradient with electrospray positive ionization, followed by quantification by tandem mass spectrometry (MS/MS). Data were acquired on a MassHunter Workstation Acquisition version B03.01 (Agilent Technologies, Inc.) and processed using MassHunter Quantitative Analysis for QQQ. Accuracy was determined for each hormone analyte from 3 standards to determine upper and lower limits of quantification (ULOQ and LLOQ, respectively) using a 7-point standard curve. Precision and accuracy of the extraction and quantification methods were calculated as the percent relative standard deviation (%RSD) of the spiked standards and percent spiked standard recovered, respectively. The goal was to achieve 100% accuracy (i.e., recover all spiked-in standard at quantification with minimal loss during run time) and good precision (i.e., have %RSD <15% to ensure reproducibility). Test medium was removed following chemical exposure, and cell viability was evaluated in the same wells by MTT. MTT procedures were as follows: after removal of test medium, 500 uL of 0.5 mg/ml of 3-[4,5-dimethylthiazol-2-y]2,5-diphenyltetrazoliumbromide solution was added to the cells. […]

[5] = CEETOX_H295R_OHPROG_noMTC: CeeTox H295R High-throughput Steroidogenesis Assay for OH-Progesterone (OHPROG), maximum tolerated concentration (MTC) filtered results only (AID 2283914; active means hit-call score of the fitted dose curve at least 0.9, where 1 is the maximum; inactive means score below 0.9); details: actives raise or lower the signal
Experimental: as §1, with “plate.CEETOX_H295R_OHPROG_noMTC” for “plate.CEETOX_H295R_OHPREG_noMTC”, “CEETOX_H295R_OHPROG_noMTC” for “CEETOX_H295R_OHPREG_noMTC”, “CEETOX_H295R_OHPROG_noMTC,” for “CEETOX_H295R_OHPREG_noMTC,”, “17alpha-hydroxyprogesterone” for “17alpha-hydroxypregnenolone”
as §2

[6] = CEETOX_H295R_ANDR_noMTC: CeeTox H295R High-throughput Steroidogenesis Assay for Androstenedione (ANDR), maximum tolerated concentration (MTC) filtered results only (AID 2283915; active means hit-call score of the fitted dose curve at least 0.9, where 1 is the maximum; inactive means score below 0.9); details: actives raise or lower the signal
Procedure, shortened: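 H295R cells, passage 10 or below, prestimulated 48 h with 10 uM forskolin, then exposed 48 h to chemical in 0.1% DMSO. Medium androstenedione extracted with MTBE, quantified by HPLC-MS/MS; concentrations not MTC-filtered; bidirectional fit versus DMSO.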

[7] = CEETOX_H295R_11DCORT_noMTC: CeeTox H295R High-throughput Steroidogenesis Assay for 11-Deoxycortisol (11DCORT), maximum tolerated concentration (MTC) filtered results only (AID 2283911; active means hit-call score of the fitted dose curve at least 0.9, where 1 is the maximum; inactive means score below 0.9); details: actives raise or lower the signal
Procedure, shortened: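 Values carry no filtering for maximum tolerated concentration: medium from forskolin-primed (10 uM, 48 h) H295R cells after 48 h chemical exposure (0.1% DMSO) was MTBE-extracted, and 11-deoxycortisol quantified by reverse-phase HPLC-MS/MS. Fitting was bidirectional against DMSO.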

[8] = CEETOX_H295R_CORTISOL_noMTC: CeeTox H295R High-throughput Steroidogenesis Assay for Cortisol, maximum tolerated concentration (MTC) filtered results only (AID 2283916; active means hit-call score of the fitted dose curve at least 0.9, where 1 is the maximum; inactive means score below 0.9); details: actives raise or lower the signal
Procedure, shortened: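 H295R adrenal cells were pre-stimulated 48 h with 10 uM forskolin, then exposed 48 h to test chemical in 0.1% DMSO. Medium cortisol was measured by MTBE extraction and HPLC-MS/MS; bidirectional fit versus DMSO, concentrations not MTC-filtered.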

[9] = CEETOX_H295R_CORTIC_noMTC: CeeTox H295R High-throughput Steroidogenesis Assay for Corticosterone (CORTIC), maximum tolerated concentration (MTC) filtered results only (AID 2283917; active means hit-call score of the fitted dose curve at least 0.9, where 1 is the maximum; inactive means score below 0.9); details: actives raise or lower the signal
Procedure, shortened: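 H295R, 10 uM forskolin prestim 48 h → test chem (0.1% DMSO final) 48 h → media MTBE extraction → HPLC-MS/MS corticosterone. Bidirectional fit vs DMSO baseline; no MTT-based MTC filtering.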

[10] = CEETOX_H295R_DOC_noMTC: CeeTox H295R High-throughput Steroidogenesis Assay for DOC, maximum tolerated concentration (MTC) filtered results only (AID 2283918; active means hit-call score of the fitted dose curve at least 0.9, where 1 is the maximum; inactive means score below 0.9); details: actives raise or lower the signal
Procedure, shortened: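 H295R cells prestimulated 48 h with 10 uM forskolin, then exposed 48 h to test chemical (0.1% DMSO final). Medium 11-deoxycorticosterone extracted with MTBE, quantified by HPLC-MS/MS; bidirectional fit versus DMSO, concentrations not MTC-filtered.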

## CC/C(=C(\c1ccccc1)c1ccc(OCCN(C)C)cc1)c1ccccc1
[1]
  outcome: inactive
[2]
  outcome: inactive
[3]
  AC50: 36.2 µM (active)
  outcome: inactive

## O=S(=O)(O)C(F)(F)C(F)(F)OC(F)(F)C(F)(F)F
[2]
  outcome: inactive

## CCCCCCCCCOS(=O)(=O)O
[3]
  outcome: inactive

## O=C(OCc1ccccc1)c1ccccc1O
[2]
  AC50: 9.92 µM (active)
[3]
  outcome: inactive

## CC(=O)OC/C=C(C)/C=C/C=C(C)/C=C/C1=C(C)CCCC1(C)C
[4]
  outcome: inactive
[5]
  outcome: inactive

## CC(=O)C1=C(C)[C@@H]2C[C@@]3(C1)[C@H](C)CC[C@H]3C2(C)C
[2]
  outcome: inactive
[3]
  outcome: inactive

## CCCCCC(=O)O[C@]1(C(C)=O)CC[C@H]2[C@@H]3CCC4=CC(=O)CC[C@]4(C)[C@H]3CC[C@@]21C
[1]
  outcome: inactive
[2]
  outcome: inactive
[3]
  outcome: inactive

## CC(=O)N(C)C
[2]
  outcome: inactive

## COC(=O)c1ccc(C(=O)OC)cc1
[4]
  outcome: inactive
[5]
  outcome: inactive

## CC(=O)OC(C)(C)C
[2]
  outcome: inactive
[3]
  outcome: inactive

## CCC(C)COC(=O)CC(C)C (centres undefined)
[2]
  outcome: inactive

## CCCCCCOc1ccc(O)cc1
[2]
  outcome: inactive
[3]
  outcome: inactive

## CCCCCCCCOS(=O)(=O)O
[3]
  outcome: inactive

## COc1cc(OC)c2ccc(=O)oc2c1
[4]
  outcome: inactive
[6]
  outcome: inactive

## COC(=O)c1cccc(C(=O)OC)c1
[4]
  outcome: inactive
[5]
  outcome: inactive
[6]
  outcome: inactive

## CCCCCCCCCCOC(=O)c1ccccc1C(=O)OCCCCCCCC
[7]
  AC50: 45.7 µM (active)
[4]
  AC50: 41.3 µM (active)
[5]
  AC50: 40.4 µM (active)
[6]
  AC50: 44 µM (active)
[8]
  outcome: inactive
[9]
  outcome: inactive
[10]
  AC50: 33.3 µM (active)

## O=c1cc(-c2ccc(O)cc2)oc2cc(O)cc(O)c12
[1]
  AC50: 7.81 µM (active)
  outcome: inactive
[2]
  outcome: inactive
[3]
  outcome: inactive

## c1ccc(Cc2ccccc2)cc1
[2]
  outcome: inactive
[3]
  outcome: inactive

## CCCCCC1C(=O)CCC1CC(=O)OC (centres undefined)
[4]
  outcome: inactive
[5]
  outcome: inactive

## C=C(C)C(=O)OCCC(F)(F)C(F)(F)C(F)(F)C(F)(F)C(F)(F)C(F)(F)C(F)(F)C(F)(F)F
[2]
  outcome: inactive

## COC(=O)C(C)Oc1ccc(Oc2ncc(C(F)(F)F)cc2Cl)cc1 (centres undefined)
[2]
  outcome: inactive
[3]
  outcome: inactive
[4]
  AC50: 14.1 µM (active)
[5]
  AC50: 1.86 µM (active)

## CCCCCCCCOC(=O)c1ccc(O)cc1
[1]
  outcome: inactive

## CCCCCCCCCO
[2]
  outcome: inactive
[3]
  outcome: inactive

## O=C(O)C(F)(F)OC(F)(F)C(F)(F)OC(F)(F)C(F)(F)C(F)(F)C(F)(F)F
[2]
  outcome: inactive

## CCCCCC1CCC(=O)O1 (centres undefined)
[2]
  outcome: inactive
[3]
  outcome: inactive

## O=C(O)C(F)(F)C(F)(F)C(F)(F)C(F)(F)C(F)(F)C(F)(F)C(F)(F)C(F)F
[2]
  AC50: 18.4 µM (active)

## C#C[C@]1(O)CC[C@H]2[C@@H]3CCc4cc(O)ccc4[C@H]3CC[C@@]21C
[1]
  AC50: 0.0262 µM (active)
[2]
  outcome: inactive
[3]
  outcome: inactive

## [Na+]
[2]
  AC50: 5.73 µM (active)
[3]
  outcome: inactive

## CCCCCCCCCCCCOCCOS(=O)(=O)O
[2]
  AC50: 9.92 µM (active)
[3]
  outcome: inactive

## O=C(c1ccc(OCCN2CCCCC2)cc1)c1c(-c2ccc(O)cc2)sc2cc(O)ccc12
[3]
  AC50: 9.92 µM (active)
